The source of these data is PubChem BioAssay (NCATS).

A short description of assay [1]: U-118MG Cancer Cell Toxicity qHTS against the NCATS CANVASS Library (AID 1347351). Further: series mostly up to about 38 µM. The procedure, abridged: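 1000 cells/well seeded and rested 4 h at 37 °C before pin transfer of compounds in an 11-pnt series. Exposure 72 h at 37 °C/5% CO2; viability by CellTiter-Glo luminescence after 15 min at room temperature.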
In general terms: In qHTS, concentration-response curves come from the screen itself.

The nature of assay [2]: HPAF-II 24hr Apoptosis Induction qHTS against the NCATS CANVASS Library (AID 1347356). The method in brief:
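Apoptosis induction in HPAF-II pancreatic cancer cells is measured as caspase-3/7 luminescence after a 24-hour exposure to compounds.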

A short description of assay [3]: HEK293 18hr Apoptosis Induction qHTS against the NCATS CANVASS Library (AID 1347357). The procedure, abridged:
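Natural products applied to HEK293 for 18 hr; Caspase-Glo 3/7 readout.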

Assay [4] is described as follows: HPAF-II 18hr Apoptosis Induction qHTS against the NCATS CANVASS Library (AID 1347360). The procedure, abridged:
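Luminescent DEVD-substrate signal, proportional to caspase activity, is measured in HPAF-II cells after 18-hour treatment across a concentration series; doxorubicin serves as control.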

Assay [5] is described as follows: HEK293 12hr Apoptosis Induction qHTS against the NCATS CANVASS Library (AID 1347361). The method in brief: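 Luminescent caspase-3/7 signal, proportional to enzyme activity, was recorded from HEK293 cultures in DMEM + 10% FBS treated for 12 hours with titrated natural products (11 points). Doxorubicin (0.1nM - 4uM) served as control.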
Assay [6] concerns NAD(P)H diaphorase (Clostridium kluyveri). The assay is described as follows: Diaphorse counterscreen qHTS: Assay Interference Panel against the NCATS CANVASS Library (AID 1347362). The procedure, abridged: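 Clostridium kluyveri diaphorase in PBS + 0.01% Tween-20 preincubated 15 min with compounds. Resazurin and NADH then added for 5 min at room temperature in the dark; resorufin fluorescence read (ex 525, em 598).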
In general terms: Counterscreens check selectivity or assay interference.

A short description of assay [7]: KB-3-1 Cancer Cell Toxicity qHTS against the NCATS CANVASS Library (AID 1347366). Further: nearly all actives have a fitted effect of over 75% in size. Further: potency means the concentration at half of the fitted maximal effect. The method in brief:
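Cytotoxicity toward KB-3-1 cells (500/well, DMEM + 10% FBS) was scored by CellTiter-Glo luminescence following 72 hr exposure at 37C, with bortezomib titrated as control.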

A short description of assay [8]: MCF7 Cancer Cell Toxicity qHTS against the NCATS CANVASS Library (AID 1347369). The method in brief: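 This 72 hr qHTS scored MCF7 viability by CellTiterGlo luminescence, with 500 cells/well; bortezomib titration ran as control.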
Assay [9] in a line: qHTS for ATAD5 Antagonist screened against the NCATS CANVASS Library (AID 1347370). Further: nearly all actives have a fitted effect of over 65% in size. Further: potency means the concentration at half of the fitted maximal effect. The method in brief:
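HEK293T cells with a stably integrated ATAD5-controlled luciferase reporter were exposed to compounds (11-pt) alongside 10 uM 5-fluorouridine as ATAD5 stabilizer for 16hr at 37C. Viability was read by CellTiter-Fluor fluorescence, then ATAD5 by luminescence.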

Assay [10] is described as follows: J3T Cancer Cell Toxicity qHTS against the NCATS CANVASS Library (AID 1347371). Further: potency means the concentration at half of the fitted maximal effect. The procedure, abridged:
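Viability of the J3T glioma line from dog is scored by ATP luminescence after a 72 hr incubation with natural products.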

The target of assay [11] is Nuclear receptor subfamily 1 group I member 3 (Homo sapiens) (UniProt Q14994). The assay is described as follows: qHTS for Constitutive Androstane Receptor (CAR) Antagonist screened against the NCATS CANVASS Library (AID 1347372). Further: potency means the concentration at half of the fitted maximal effect. The method in brief:
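HepG2 cells stably carrying hCAR and CYP2B6-2.2kb luciferase reporter, 2500 cells/well, compound with 50 nM CITCO agonist for 24hr at 37C. ONE-Glo luminescence measured CAR activity; CellTiter-Fluor read viability.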

Assay [12] shares this target. The assay can be described thus: qHTS for Constitutive Androstane Receptor (CAR) Agonist screened against the NCATS CANVASS Library (AID 1347373).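 Further: every well also contained 1.5 µM PK11195 alongside the test compound.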 The method in brief:
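CAR agonism is scored as CYP2B6-promoter luciferase induction in a double-stable transfected HepG2 line, where 1.5uM PK11195 is included in each well. Compounds were tested over a 24hr exposure.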

The nature of assay [13]: 10-beta competent E. coli microbial cell viability qHTS against the NCATS CANVASS Library (AID 1347376). Further: series mostly up to about 46 µM. The procedure, abridged: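 Cytotoxicity toward competent E. coli is scored from cellular ATP content via BacTiter-Glo luminescence following overnight compound exposure at 37C, 5% CO2.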
Assay [14] in a line: qHTS for H2AX Agonists against the NCATS CANVASS Library (AID 1347378).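 Further: phospho-H2AX S139 level in CHO-K1 lysates by TR-FRET emission ratio.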 The method in brief: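 Signal is the 665/620 nm emission ratio from europium cryptate and d2 antibody pair, rising with S139-phosphorylated H2AX. CHO-K1 cells saw test agents for 3 hr at 37C; detection ran 24 hr at room temperature.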
Assay [15] in a line: qHTS for Inflammasome Signaling Inhibitors: IL-1-beta AlphaLISA screen against the NCATS CANVASS Library (AID 1347379).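 Further: human THP-1 cells primed with LPS then triggered with ATP.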 The method in brief:
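Human THP-1 cells were pretreated 1 hr at 37 °C with compounds (up to 57.5 uM final), then stimulated with LPS (250 ng/mL final) and ATP (1.25 mM final). Secreted IL-1B was read by AlphaLISA after 16 hr.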

A short description of assay [16]: Cytotoxicity qHTS for assessment of Hepg2 cells membrane integrity screened against the NCATS CANVASS Library (AID 1347387). The method in brief:
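Fluorescence proportional to lysed-cell number, from LDH leaking out of HepG2 cells exposed 5 hr at 37C to 0.59 nM - 46 uM compound (11-point qHTS), is measured after 10 min with CytoTox-ONE.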

Assay [17] in a line: Secretion counterscreen for inhibitors of the SERCaMP assay screened against the NCATS CANVASS Library (AID 1347390).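 Further: light from luciferase secreted into medium read as a measure of general secretion.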 Further: potency means the concentration at half of the fitted maximal effect. The procedure, abridged: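 Natural products are titrated in an 11-point series up to 77 uM onto SH-SY5Y-GLuc STOP cells for 20 h. Secreted reporter activity is measured as coelenterazine-driven luminescence, with Brefeldin A on each plate.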
Assay [18] can be described thus: Viability qHTS for inhibitors of the SERCaMP assay screened against the NCATS CANVASS Library (AID 1347400). Further: nearly all actives have a fitted effect of over 70% in size. Further: potency means the concentration at half of the fitted maximal effect. The method in brief: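 Cytotoxicity counter-screen: ATP content (CellTiter-Glo luminescence) of SH-SY5Y-GLuc SERCaMP MJH297 cells after 48 h at 37C with compounds in an 11-point qHTS series.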
Assay [19] in a line: Vero-766 cells viability qHTS against the NCATS CANVASS Library: Counterscreen for Zika virus inhibition assay (AID 1347394). Further: nearly all actives have a fitted effect of over 60% in size. Further: potency means the concentration at half of the fitted maximal effect. The method in brief:
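Counterscreen for toxicity: Vero 766 cells exposed 72 h to an 11-point compound series, viability by CellTiter-Glo.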

Assay [20] can be described thus: Redox Reaction Profiling qHTS: Assay Interference Panel against the NCATS CANVASS Library (AID 1347401). The method in brief: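 Compounds in 11-point series incubated with 5 uM resazurin and 200 uM DTT in 50 mM HEPES pH 7.3, 50 mM NaCl. Resorufin fluorescence (Ex 525/Em 598) read before and after 15 min in the dark.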

Structures are written as SMILES. Results filed as inconclusive are left out. Calls of active or inactive are those of the source. The call rests on the fitted dose curve; in most records, active means well fitted curve in the direction sought with a large enough effect; inconclusive means small, poorly fitted or top-dose-only effect, or another doubt; inactive means no such curve, though single readings can be large; an effect the other way counts as inactive or inconclusive.

Nuclear receptor subfamily 1 group I member 3 (Homo sapiens), sequence (Q14994 whole entry, looked up): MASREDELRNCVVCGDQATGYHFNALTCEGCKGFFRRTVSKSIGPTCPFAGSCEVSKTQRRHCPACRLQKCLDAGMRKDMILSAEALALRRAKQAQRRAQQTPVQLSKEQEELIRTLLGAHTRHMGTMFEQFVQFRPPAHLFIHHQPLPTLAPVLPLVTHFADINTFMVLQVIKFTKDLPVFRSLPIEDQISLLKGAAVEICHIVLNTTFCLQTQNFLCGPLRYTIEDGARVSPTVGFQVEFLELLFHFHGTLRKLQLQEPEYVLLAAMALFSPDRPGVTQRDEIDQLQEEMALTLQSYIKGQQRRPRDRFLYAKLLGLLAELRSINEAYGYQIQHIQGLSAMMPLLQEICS

`Oc1ccc(C2Oc3cc(O)c4c(c3[C@@H]2c2cc(O)cc(O)c2)[C@H]2C(c3ccc(O)cc3)c3c(O)cc5c(c3[C@H]2C4c2ccc(O)cc2)[C@H](c2cc(O)cc(O)c2)C(c2ccc(O)cc2)O5)cc1` (some centres undefined): the Potency entry in assay [1], in [3], in assay [4], in assay [6], in assay [8] and in [9] was “inactive” throughout. In addition, the Potency entry in assay [10], in assay [11], in assay [12], in assay [14], in [15] and in assay [17] was “inactive” throughout. Also, in [18], the Potency result is “inactive”. The result in [2], in assay [5], in assay [13] and in assay [16] was inactive. Moreover, the Potency in [7] was 13.2 µM (active).

With `CO/C=C/C(=O)c1cc2cnc3c(N)cc(=NC(=O)C(C)C)c([nH]1)c23`, the call in assay [2], in assay [5] and in assay [13] was inactive. The Potency result in assay [3], in assay [6], in assay [8], in assay [12], in [14] and in assay [20] was “inactive” in each case. Moreover, the Potency in assay [7] was 0.59 µM (active); in assay [9] it was 0.741 µM (active); in [10], 0.743 µM (active); in assay [11], 0.295 µM (active); in assay [15], 0.968 µM (active); in assay [17] it was 1.72 µM (active). Further, the values for the Potency in assay [19] and in assay [18] were 0.524 µM (active) and 0.381 µM (active), respectively.

As for `C/C=C/C(=O)C1(O)CC2CC(C(=O)O)CC(C)C2C1C1=C2C(=O)NC(=O)C2=C(CCCCC)C(C)O1` (centres undefined), the call in [2], in [5] and in assay [13] was inactive. The Potency entry in assay [3], in [4], in assay [6], in assay [8], in assay [11] and in assay [12] was “inactive” throughout. The Potency entry in assay [14] and in assay [19] was “inactive” each time. The values for the Potency in [9], in assay [10] and in assay [15] were 16.6 µM (active), 20.9 µM (active) and 19.3 µM (active), respectively.

With `COC(=O)c1cc2cc3c(c(O)c2c(=O)o1)OC1(CC3)CC2=C(O1)C(=O)c1c(O)c(OC)cc(OC)c1C2=O` (centres undefined), the Potency entry in assay [1], in assay [3], in [4], in [9], in [10] and in assay [11] was “inactive” in each case. In addition, the Potency entry in [12] is “inactive”. For the same molecule, the result in assay [2], in assay [5], in [13] and in assay [16] was inactive. Further, the Potency in [19] is 26.3 µM (active).

With `CO[C@H]1/C=C/CCCCC(=O)O[C@@H](/C(C)=C/[C@H](C)C(=O)C[C@H](O)CC2CC(=O)NC(=O)C2)[C@@H](C)C1`, the outcome in assay [2], in assay [5], in [13] and in assay [16] was inactive. Also, the Potency entry in [3], in [4], in assay [6], in assay [8], in assay [12] and in [14] was “inactive” each time. In addition, the Potency entry in assay [15] and in assay [19] was “inactive” in each case. Moreover, the values for the Potency in [9] and in assay [17] were 20.9 µM (active) and 17.2 µM (active), respectively.

Regarding `CC(C)=CC[C@H]1C[C@@]2(CC=C(C)C)C(=O)[C@](CC=C(C)C)(C(=O)C(C(=O)c3ccccc3)=C2O)C1(C)C`, the result in assay [2], in assay [5], in assay [13] and in assay [16] was inactive. Moreover, the Potency result in assay [3], in assay [4], in assay [6], in [8], in [11] and in assay [12] was “inactive” throughout. Besides, the Potency result in assay [14], in [17], in assay [18] and in assay [20] was “inactive” throughout.

Consider `CC(=O)N[C@H](C)c1nc(/C=C/C=C/C(=O)CC2CC(=O)CC[C@]2(C)O)cs1` (some centres undefined), for which the Potency result in assay [1], in assay [3], in assay [4], in assay [6], in [7] and in assay [8] was “inactive” in each case. Also, the Potency result in [9], in [10], in [11], in assay [12], in assay [14] and in assay [15] was “inactive” each time. For the same molecule, the Potency entry in assay [17], in assay [19], in assay [18] and in assay [20] was “inactive” in each case. The outcome in assay [2], in assay [5], in assay [13] and in assay [16] was inactive.
